# The full list was thinned out, with hits kept by preference.
# C diff growth = C. difficile growth inhibitors, primary screen, HTS | Clostridium difficile clinical isolate growth, OD600, 24 h; active compounds read low | growth activity, negative = inhibition, % at 16 µg/mL (by protocol) | 86,000 compounds, 0.25% hits;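 active means mean growth activity at or below -80% and every replicate also at or below -80%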;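 further: 0% = DMSO wells and -100% = levofloxacin 16 µg/mL wells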
# Starred values were filed as active, the others as inactive; ! = repeats disagree.
SMILES,C diff growth
COc1ccc(NC(=O)Nc2ccc3c(c2)C(=O)N([C@@H](C)CO)C[C@@H](C)[C@H](CN(C)C(=O)c2ccccc2)OCCCC[C@@H](C)O3)cc1,8
CNC[C@@H]1Oc2ncc(-c3ccc(C)cc3)cc2C(=O)N([C@H](C)CO)C[C@H]1C,-1
CC(C)NC(=O)N(C)C[C@@H]1OCCCC[C@H](C)Oc2ccc(NC(=O)CCC(F)(F)F)cc2C(=O)N([C@H](C)CO)C[C@H]1C,7
O=C(C[C@H]1CC[C@@H]2[C@H](COC[C@@H](O)CN2C(=O)Nc2ccc(Cl)c(Cl)c2)O1)NCc1ccc(F)cc1,-7
CO[C@H]1CN(C)C(=O)c2cc(NC(=O)Nc3ccc(Cl)c(Cl)c3)ccc2OC[C@@H](C)NC[C@H]1C,-97*
COc1ccc(C(=O)Nc2ccc3c(c2)OC[C@@H](C)NC[C@@H](C)[C@@H](OC)CN(C)C3=O)cc1,-1
CCCNC(=O)N1[C@H](CO)[C@@H]2c3ccccc3N(C(=O)Nc3cccc(F)c3)C[C@@H]21,5
O=C(C[C@@H]1CC[C@@H](NC(=O)Nc2ccc3c(c2)OCO3)[C@H](CO)O1)NCc1ccc(F)cc1,3
COc1ccc(-c2ccc3c(c2)[C@@H]2[C@@H](CCN2Cc2ccccc2F)[C@H](CO)N3)cc1,18
COc1ccc2c3c([nH]c2c1)[C@H](CO)N(C(=O)Nc1ccc(F)cc1)CC31CN(S(=O)(=O)c2ccccc2)C1,-2
COc1ccc(-c2ccc(C3[C@@H]4CN(Cc5cccc(OC)c5)C[C@H]3N4)cc2)cc1 (some centres not stated),-81*!
O=C(C[C@H]1CC[C@@H]2[C@H](COC[C@H](O)CN2C(=O)Nc2ccc(Cl)c(Cl)c2)O1)NCc1ccc(Cl)cc1,-52
COc1ccccc1C#Cc1ccc2c(c1)[C@H]1[C@H](CCN1C(=O)c1ccc(F)cc1)[C@@H](CO)N2,-101*
O=C(C1CCOCC1)N1[C@H](CO)[C@@H]2c3ccccc3NC[C@@H]21,-6
O=C(C[C@H]1CC[C@H]2[C@@H](COC[C@@H](O)CN2C(=O)Nc2ccc(F)cc2)O1)NC1CCC1,13
CCCNC(=O)C[C@H]1CC[C@@H]2[C@@H](COc3ccc(NC(=O)C4CCCC4)cc3C(=O)N2C)O1,-7
O=C(C[C@@H]1CC[C@H]2[C@@H](COC[C@@H](O)CN2C(=O)Nc2ccc(C(F)(F)F)cc2)O1)NCCc1ccncc1,-15
O=C(Nc1ccc(F)cc1)N1C[C@@H]2N[C@H](C1)C2c1ccc(-c2cccnc2)cc1 (some centres not stated),-5
Cc1ccccc1-c1ccc(C2[C@@H]3CN(S(=O)(=O)Cc4ccccc4)C[C@H]2N3)cc1 (some centres not stated),52
CO[C@H]1CN(C)C(=O)c2cc(NC(=O)Nc3ccccc3)ccc2OC[C@H](C)NC[C@H]1C,-3
COc1cccc(CN2C[C@@H]3N[C@H](C2)C3c2ccc(-c3cccc(C#N)c3)cc2)c1 (some centres not stated),43
COc1cccc(CN2C[C@@H]3N[C@H](C2)C3c2ccc(-c3ccccc3C)cc2)c1 (some centres not stated),-96*
N#Cc1ccc(-c2ccc3c(c2)[C@H]2[C@H](CCN2C(=O)c2ccc(F)cc2)[C@@H](CO)N3)cc1,11
O=C(C[C@H]1CC[C@@H]2[C@H](COC[C@H](O)CN2C(=O)Nc2ccc(Cl)c(Cl)c2)O1)NCc1ccc(F)cc1,-91*
CNC(=O)C[C@@H]1CC[C@@H]2[C@H](COC[C@H](O)CN2C(=O)Nc2ccc(Cl)c(Cl)c2)O1,-12
SMILES,C diff growth
C[C@@H]1CN([C@@H](C)CO)C(=O)c2cc(C#CC3(O)CCCC3)cnc2O[C@@H]1CN(C)C(=O)CC1CC1,0
NCC[C@H]1CC[C@H](NC(=O)CCN2CCCCC2)[C@@H](CO)O1,1
COc1ccc(CN(C)C[C@@H]2OCCCC[C@H](C)Oc3ccc(NC(=O)Nc4cccc5ccccc45)cc3C(=O)N([C@H](C)CO)C[C@H]2C)cc1,-94*
C/C=C/c1ccc(C2[C@@H]3CN(Cc4cc(OC)cc(OC)c4)C[C@H]2N3)cc1 (some centres not stated),21
COc1ccc(CN(C)C[C@H]2OCCCC[C@H](C)Oc3ccc(NS(C)(=O)=O)cc3C(=O)N([C@@H](C)CO)C[C@@H]2C)cc1,-2
O=C(Nc1ccccc1F)N1C[C@@H]2N[C@H](C1)C2c1ccc(-c2cccc(F)c2)cc1 (some centres not stated),79
COc1ccccc1C#Cc1ccc2c(c1)[C@@H]1[C@@H](CCN1C(=O)c1ccncc1)[C@H](CO)N2,12
CCCN1[C@H](C(=O)NCc2ccccn2)[C@@H](CO)[C@@H]2Cn3c(ccc(C4=CCCC4)c3=O)[C@@H]21,8

# High-throughput results as filed in PubChem.
